HepG2 tox-1 – counter-screen for TGF-b inhibitors: cytotoxicity in HepG2 cells. 410,000 tested, 0.76% active. Potency, µM (doses to about 46.1 µM), for inactives: at the highest dose activity change, negative = cytotoxicity, actives largely listed as cytotoxic. HepG2 CAGA-GFP viability, ATP luminescence, 18 h; also: potency is read from the fitted curve at half-maximal effect
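CellTiter-Glo luminescence gave cytotoxicity after 18 hours at 37 degrees C. The cells were HepG2 CAGA-GFP in 1% FBS DMEM, stimulated with 500 pg/mL TGF-beta after compound addition. %Activity was normalised to no-cell wells (complete cell-killing) and DMSO (no toxicity), and curves were fitted and classified.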
DRD3 antagonist – D3 dopamine receptor (human) antagonism; max response, negative = inhibition, %; D3R cells, DiscoveRx beta-arrestin luminescence, antagonist mode; stronger effect = lower value; P35462; 360,000 tested, 2.5% active; in the data active = max response below about -50%; inconclusive = no clear call, values can overlap the other calls; also: % is scaled to controls: 0 for no effect and ±100 for the full control effect
Target sequence (P35462 whole entry, looked up): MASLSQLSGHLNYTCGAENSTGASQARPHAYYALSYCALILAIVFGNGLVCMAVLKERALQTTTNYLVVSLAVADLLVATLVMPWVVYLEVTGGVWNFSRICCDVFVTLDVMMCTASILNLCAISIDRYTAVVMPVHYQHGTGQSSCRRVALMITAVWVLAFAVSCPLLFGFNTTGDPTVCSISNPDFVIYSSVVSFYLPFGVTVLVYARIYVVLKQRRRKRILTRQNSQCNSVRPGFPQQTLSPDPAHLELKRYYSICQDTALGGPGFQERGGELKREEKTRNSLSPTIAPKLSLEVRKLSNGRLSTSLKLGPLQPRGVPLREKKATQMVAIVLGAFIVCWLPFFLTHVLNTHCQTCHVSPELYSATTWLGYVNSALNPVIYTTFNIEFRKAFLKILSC
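Cells plated overnight at 1500 cells/well, then exposed to library compounds with dopamine controls for 90 minutes at 37 degrees C. DiscoveRx reagent added for 30–60 minutes at room temperature; luminescence read, quantitative HTS format.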
ATXN2 expr inh – inhibitors of ATXN2 expression. Potency, µM (doses to about 57 µM), for the others: at the highest dose activity change, negative = inhibition, hits mostly inhibitors. AID 1745845. HEK-293 ATXN2-luciferase reporter, luminescence, 24 h. 360,000 tested, 0.72% active; also: potency is read from the fitted curve at half-maximal effect; % is scaled to controls: 0 for no effect and ±100 for the full control effect; nearly all actives have a fitted effect of over 55% in size
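qHTS (up to 57 uM final) was run with 24 h compound exposure of reporter cells at 37 °C. Each well was multiplexed: SteadyGlo luminescence measured ATXN2-luciferase expression after a fluorogenic Gly-Phe-AFC viability readout (25 uM final).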
TGFb SMAD3 inh – inhibitors of TGF-b signaling; HepG2 CAGA-GFP TGF-b/SMAD3 reporter, GFP fluorescence, 18 h; TGF-beta stimulated, 500 pg/mL final; Potency, µM (top dose mostly 46.1 µM), for inactives: top-dose activity, negative = inhibition, hits mostly inhibitors; 410,000 tested, 1.2% active; AID 588855; also: potency is read from the fitted curve at half-maximal effect; % is scaled to controls: 0 for no effect and ±100 for the full control effect; nearly all actives have a fitted effect of over 65% in size
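Using HEPG2 CAGA-GFP reporter cells at 1000 cells/well, we pinned test compounds, stimulated with recombinant TGF-beta (500 pg/mL final) and measured total well GFP after 18 h.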
DRD3 agonist – agonists of human D3 dopamine receptor | P35462 | D3R DiscoveRx beta-arrestin cells, luminescence, 90 min | max activation, % | 410,000 tested, 0.58% active; in the data active = max activation above about 30%; also: 0% is about no effect
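Agonist-mode cell screen: cells plated at 1500/well and incubated overnight at 37 °C, then exposed to library compounds for 90 min at 37 °C. Detection reagent was added for 30–60 min at room temperature, and luminescence was read.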
S2 tox – cell viability loss in ATXN counter-screen; S2 cells (HEK-293 line with an ATXN2-luciferase reporter) viability, CellTiter-Fluor protease fluorescence, 24 h; Potency, µM (titrated, usually from 56.7 µM), hits mostly cytotoxic; 400,000 tested, 0.49% active; AID 651635; also: potency is read from the fitted curve at half-maximal effect; nearly all actives have a fitted effect of over 40% in size
TGFb confirm – confirmation of TGF-b signaling inhibitors in HepG2 reporter cells; AID 720534; shares compounds with TGFb SMAD3 inh; Potency, µM (top dose mostly 46.1 µM), for the others: at the top dose activity, negative = inhibition, actives largely listed as inhibitors; 1,600 tested, 63% active; HepG2 CAGA-GFP TGF-b reporter, GFP fluorescence, 18 h; cells stimulated with TGF-beta, 500 pg/mL; also: potency is read from the fitted curve at half-maximal effect; % is scaled to controls: 0 for no effect and ±100 for the full control effect; nearly all actives have a fitted effect of over 65% in size
HepG2 tox-2 – counter-screen for TGF-b inhibitors: cytotoxicity in HepG2 cells; Potency, µM (highest dose often 46.1 µM), for the others: at the highest dose activity, negative = cytotoxicity, usual class: inhibitors; HepG2 CAGA-GFP viability, ATP luminescence, 18 h; cells stimulated with TGF-beta, 500 pg/mL; shares compounds with TGFb SMAD3 inh; AID 720535; 1,600 tested, 27% active; also: potency is read from the fitted curve at half-maximal effect; % is scaled to controls: 0 for no effect and ±100 for the full control effect; nearly all actives have a fitted effect of over 70% in size
CCL64 TGFb inh – blocks TGF-b signaling in CCL64 reporter cells; shares compounds with TGFb SMAD3 inh; CCL64 CAGA-GFP reporter, TGF-b stimulated, GFP fluorescence, 18 h; Potency, µM (top dose mostly 46.1 µM), for inactives: at the top dose activity, negative = inhibition, most hits filed as inhibitors; 1,600 tested, 41% active; AID 720536; also: potency is read from the fitted curve at half-maximal effect; nearly all actives have a fitted effect of over 65% in size
TGFb COP inh – validation of TGF-b inhibitors in HepG2 COP promoter reporter. AID 720537. HepG2 COP-GFP TGF-b reporter, GFP fluorescence, 18 h; cells stimulated by added recombinant TGF-beta. 1,600 tested, 3% active. Potency, µM (doses to about 46.1 µM), for inactives: at the top dose activity, negative = inhibition, most hits filed as inhibitors. shares compounds with TGFb SMAD3 inh; also: potency is read from the fitted curve at half-maximal effect; nearly all actives have a fitted effect of over 70% in size
* marks the source's active call; other numbers are inactive results; i = inactive; ? = inconclusive; · = no result shown. Hits are enriched below; roughly 4.7% of the tested compounds scored in any of these assays. Unless noted, calls follow the shape of the dose curve; as a rule, active = well fitted curve in the direction sought with a large enough effect; inconclusive = small, poorly fitted or top-dose-only effect, or another doubt; inactive = no such curve, though single readings can be large; an effect the other way counts as inactive or inconclusive.

SMILES	HepG2 tox-1	DRD3 antagonist	ATXN2 expr inh	TGFb SMAD3 inh	DRD3 agonist	S2 tox	TGFb confirm	HepG2 tox-2	CCL64 TGFb inh	TGFb COP inh
Oc1ccccc1-c1nc2cnccn2c1Nc1ccc2c(c1)OCCO2	-4%	2	-17%	?	2	i	?	-2%	?	0%
Cc1ccccc1/C=C/C(=O)c1ccc([N+](=O)[O-])o1	-113%	-58*	13µM*	3.2µM*	-18	13µM*	3.3µM*	6.5µM*	4.1µM*	?
CC(C)=CCC/C(C)=C/CNC(=O)C[C@H]1C[C@H](C(=O)N2CCOCC2)[C@@]2(C)c3[nH]c4ccc(Cl)cc4c3CCN2C1=O	18µM*	-13	4%	10µM*	-6	i	13µM*	?	13µM*	-20%
O=C(c1cccs1)N(Cc1nc2sc3c(c2c(=O)[nH]1)CCCC3)C1CCCC1	1%	8	-5%	?	0	?	?	?	?	29%
CCOC(=O)N1CCN(Cc2nc3cc(NC(=O)CC(C)C)ccc3n2C(C)C)CC1	2%	·	·	·	-3	·	·	·	·	·
CCc1nc(CN2CCCC(C(=O)Nc3ccc(-c4cccc(OC)c4)cc3)C2)c(C)[nH]1 (centres undefined)	-53%	-2	·	-18%	0	i	·	·	·	·
COc1cc(NS(=O)(=O)c2cc(Br)cc3c2N(C(C)=O)C(C)C3)cc(OC)c1 (centres undefined)	-9%	·	·	0%	9	·	·	·	·	·
CN(C)c1ccc(NC2=C(Cl)C(=O)c3ccccc3C2=O)cc1	5.6µM*	-93*	?	5.6µM*	-21	·	5.2µM*	12µM*	13µM*	?
CO[C@H]1/C=C\O[C@@]2(C)Oc3c(C)c(O)c4c(O)c(c5c(nc6cc(C)ccn65)c4c3C2=O)NC(=O)C(C)=CC=C[C@H](C)[C@H](O)[C@@H](C)[C@@H](O)[C@@H](C)[C@H](OC(C)=O)[C@H]1C	·	·	-10%	·	·	·	·	·	·	·
CCN1CCCC1CNCc1cc2c(OC)c(OC)c(OC)cc2nc1N(C)C (centres undefined)	·	·	·	·	·	i	·	·	·	·
CC1(C)CC(C(=O)N2CCOc3ccc(CN4CCC(Oc5cccnc5)CC4)cc3C2)CCO1 (centres undefined)	·	·	·	·	·	i	·	·	·	·
COc1cc(NC(=O)C2Cc3ccccc3CN2S(C)(=O)=O)cc(OC)c1 (centres undefined)	25%	0	-27%	11µM*	-21	i	-21%	-6%	-21%	8%
Cc1ccc(S(=O)(=O)Nc2ccccc2C(=O)Nc2nc(-c3ccc(F)cc3)cs2)cc1	-34%	32	?	5.6µM*	20	?	5.2µM*	5.8µM*	5.2µM*	94%
O=C(c1ccc(Cl)cc1)c1cc([N+](=O)[O-])ccc1N1CCOCC1	12%	-29	-27%	11µM*	-11	i	7.3µM*	-2%	?	-3%
